Read-out in assay [1]: C-C motif chemokine 2 (Homo sapiens) (UniProt P13500)
Nature of the assay: BSK_KF3CT_MCP1: BioMAP Diversity Plus: KF3CT Assay for Monocyte Chemoattractant Protein 1 (MCP1/CCL2) Biomarker Activity (AID 2283073). The settings on record: primary human keratinocytes with fibroblasts; actives raise or lower the signal. The gist of the method: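 KF3CT skin co-culture (keratinocytes/foreskin fibroblasts), 24 h post-dose; MCP-1 by ELISA; gain/loss of signal fit bidirectionally vs DMSO baseline.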

Read-out in assay [2]: urokinase plasminogen activator (uPA), PLAU (gene 5328)
Nature of the assay: BSK_KF3CT_uPA: BioMAP Diversity Plus: KF3CT Assay for urokinase plasminogen activator (uPA) Biomarker Activity (AID 2283075). The following applies: primary human keratinocytes with fibroblasts; actives raise or lower the signal. The procedure, abridged:
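Human keratinocyte plus foreskin fibroblast primary co-culture exposed to chemical for 24 h. uPA levels were quantified by ELISA, and activity was fitted bidirectionally against a DMSO negative-control baseline.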

Read-out in assay [3]: CD40, CD40 (gene 958)
Nature of the assay: BSK_LPS_CD40: BioMAP Diversity Plus: LPS Assay for CD40 Biomarker Activity (AID 2283076). The settings on record: primary human HUVEC with PBMC; actives raise or lower the signal. The procedure, abridged:
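ELISA readout of CD40 in HUVEC/PBMC co-culture (BSK_LPS system), 24 h post-dosing; bidirectional curve fit, DMSO baseline; parallel SRB total-protein staining for cytotoxicity.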

Read-out in assay [4]: E-selectin (Homo sapiens) (UniProt P16581)
Nature of the assay: BSK_LPS_Eselectin: BioMAP Diversity Plus: LPS Assay for Eselectin Biomarker Activity (AID 2283077). The following applies: primary human HUVEC with PBMC; actives raise or lower the signal. The procedure, abridged:
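ELISA readout of E-selectin, 24 h post-dose, HUVEC + PBMC co-culture (LPS system). Gain or loss of signal vs DMSO baseline, bidirectional fit.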

Read-out in assay [5]: Interleukin-8 (IL8), CXCL8 (gene 3576)
Nature of the assay: BSK_LPS_IL8: BioMAP Diversity Plus: LPS Assay for Interleukin-8 (IL8) Biomarker Activity (AID 2283078). The following applies: primary human HUVEC with PBMC; actives raise or lower the signal. The procedure, abridged: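 HUVEC + PBMC co-culture, LPS-activated; test chemicals dosed, IL-8 read by ELISA at 24 h. Bidirectional curve fit vs DMSO baseline (gain or loss of signal).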

The nature of assay [6]: BSK_LPS_SRB: Viability Assessment in the BioMAP Diversity Plus: LPS Assay (AID 2283079).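 Also: total protein by sulforhodamine B absorbance as a cytotoxicity measure; measured one day after compound addition; fitted in both directions against DMSO so loss or gain of signal counts.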 The settings on record: primary human HUVEC with PBMC. The gist of the method:
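HUVEC + PBMC co-culture, LPS-stimulated; compound 24 h. 10% TCA fix, 0.1% SRB stain, A560. Bidirectional fit vs DMSO.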

Read-out in assay [7]: Interleukin-1 alpha (IL1a), IL1A (gene 3552)
Nature of the assay: BSK_LPS_IL1a: BioMAP Diversity Plus: LPS Assay for Interleukin-1 alpha (IL1a) Biomarker Activity (AID 2283080). The settings on record: primary human HUVEC with PBMC; actives raise or lower the signal. The procedure, abridged:
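HUVEC/PBMC co-culture, LPS system; 24 h after dosing; IL-1a by ELISA; gain or loss of signal fitted bidirectionally vs DMSO baseline.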

Read-out in assay [8]: Monocyte Chemoattractant Protein-1 (MCP1), CCL2 (gene 6347)
Nature of the assay: BSK_LPS_MCP1: BioMAP Diversity Plus: LPS Assay for Monocyte Chemoattractant Protein-1 (MCP1) Biomarker Activity (AID 2283081).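 As to AC50: secreted MCP-1 protein quantified by ELISA in culture supernatant.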 The settings on record: primary human HUVEC with PBMC; actives raise or lower the signal. The procedure, abridged:
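ELISA read-out of MCP-1 after 24 h chemical dosing of a human umbilical vein endothelial cell/peripheral blood mononuclear cell co-culture stimulated with LPS. Gain or loss of signal fitted relative to DMSO controls.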

Assay [9] can be described thus: BSK_LPS_PGE2: BioMAP Diversity Plus: LPS Assay for Prostaglandin E2 (PGE2) Biomarker Activity (AID 2283082).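 As to AC50: secreted prostaglandin E2 measured by ELISA in LPS-stimulated co-culture.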 The settings on record: primary human HUVEC with PBMC; actives raise or lower the signal. The gist of the method:
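HUVEC plus human PBMC co-culture stimulated with LPS; secreted PGE2 quantified by ELISA 24 h after chemical dosing. Activity fitted bidirectionally against DMSO baseline; parallel SRB staining (0.1% SRB after 10% TCA fixation, 560 nm) flags overt cytotoxicity.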

Read-out in assay [10]: Macrophage colony-stimulating factor (MCSF), CSF1 (gene 1435)
Nature of the assay: BSK_LPS_MCSF: BioMAP Diversity Plus: LPS Assay for Macrophage colony-stimulating factor (MCSF) Biomarker Activity (AID 2283083). The following applies: primary human HUVEC with PBMC; actives raise or lower the signal. The gist of the method: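 HUVEC + PBMC co-culture (human primary), 24 h post-dose; M-CSF by ELISA; gain/loss of signal fitted bidirectionally vs DMSO baseline.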

Read-out in assay [11]: Tissue Factor, F3 (gene 2152)
Nature of the assay: BSK_LPS_TissueFactor: BioMAP Diversity Plus: LPS Assay for Tissue Factor Biomarker Activity (AID 2283084). The settings on record: primary human HUVEC with PBMC; actives raise or lower the signal. The gist of the method: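 HUVEC/PBMC co-culture, LPS-activated; CD142 ELISA read 24 h post-dose; bidirectional curve fit vs DMSO negative control.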

Read-out in assay [12]: Tumor necrosis factor (Homo sapiens) (UniProt P01375)
Nature of the assay: BSK_LPS_TNFa: BioMAP Diversity Plus: LPS Assay for Tumour Necrosis Factor alpha (TNFa) Biomarker Activity (AID 2283085). The following applies: primary human HUVEC with PBMC; actives raise or lower the signal. The procedure, abridged: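 Human umbilical vein endothelial cells co-cultured with PBMC and stimulated with LPS. TNFa was measured by ELISA 24 h after chemical dosing, fitted bidirectionally relative to DMSO.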

Read-out in assay [13]: Vascular cell adhesion molecule 1 (VCAM1), VCAM1 (gene 7412)
Nature of the assay: BSK_LPS_VCAM1: BioMAP Diversity Plus: LPS Assay for Vascular cell adhesion molecule 1 (VCAM1) Biomarker Activity (AID 2283086). The following applies: primary human HUVEC with PBMC; actives raise or lower the signal. The gist of the method:
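Human umbilical vein endothelial cells co-cultured with PBMC and stimulated with LPS; VCAM-1 measured by ELISA 24 h after dosing. Bidirectional curve fitting against DMSO baseline; cytotoxicity tracked in parallel by SRB total-protein staining.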

Read-out in assay [14]: CD38, CD38 (gene 952)
Nature of the assay: BSK_SAg_CD38: BioMAP Diversity Plus: SAg Assay for CD38 Biomarker Activity (AID 2283087). The settings on record: primary human HUVEC with PBMC; actives raise or lower the signal. The gist of the method: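 Human HUVEC plus PBMC co-culture stimulated with superantigen; CD38 measured by ELISA 24 h after chemical dosing. Fluorescence read-out, bidirectional fit against DMSO; cytotoxicity tracked in parallel by SRB and Alamar Blue.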

Read-out in assay [15]: CD40, CD40 (gene 958)
Nature of the assay: BSK_SAg_CD40: BioMAP Diversity Plus: SAg Assay for CD40 Biomarker Activity (AID 2283088). The following applies: primary human HUVEC with PBMC; actives raise or lower the signal. The gist of the method: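 HUVEC/PBMC co-culture, 24 h post-dose; CD40 by ELISA, fluorescence intensity; bidirectional fit vs DMSO negative control.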

Read-out in assay [16]: CD69, CD69 (gene 969)
Nature of the assay: BSK_SAg_CD69: BioMAP Diversity Plus: SAg Assay for CD69 Biomarker Activity (AID 2283089).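 As to AC50: cell surface CD69 protein quantified by ELISA with fluorescence detection.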 The following applies: primary human HUVEC with PBMC; actives raise or lower the signal. The procedure, abridged:
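Values derive from bidirectional fitting relative to DMSO vehicle. Cells: umbilical vein endothelium plus peripheral blood mononuclear cells, treated 24 h before fluorescent ELISA for CD69.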

Read-out in assay [17]: Monocyte Chemoattractant Protein-1 (MCP1), CCL2 (gene 6347)
Nature of the assay: BSK_SAg_MCP1: BioMAP Diversity Plus: SAg Assay for Monocyte Chemoattractant Protein-1 (MCP1) Biomarker Activity (AID 2283090). The settings on record: primary human HUVEC with PBMC; actives raise or lower the signal. The gist of the method: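 MCP-1 levels in the endothelial–PBMC SAg co-culture were quantified by ELISA at 24 h post-dosing; both increases and decreases versus DMSO scored. Cytotoxicity monitored by SRB total protein in parallel cultures.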

Read-out in assay [18]: E-selectin (Homo sapiens) (UniProt P16581)
Nature of the assay: BSK_SAg_Eselectin: BioMAP Diversity Plus: SAg Assay for Eselectin Biomarker Activity (AID 2283091). The settings on record: primary human HUVEC with PBMC; actives raise or lower the signal. The gist of the method: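 E-selectin ELISA readout at 24 h post-dosing in human umbilical vein endothelial cell/PBMC co-culture; gain or loss of signal fitted relative to DMSO baseline.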

Read-out in assay [19]: Monokine induced gamma interferon (MIG), CXCL9 (gene 4283)
Nature of the assay: BSK_SAg_MIG: BioMAP Diversity Plus: SAg Assay for Monokine induced gamma interferon (MIG) Biomarker Activity (AID 2283092). The settings on record: primary human HUVEC with PBMC; actives raise or lower the signal. The procedure, abridged:
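Values reflect bidirectional fitting of ELISA-measured MIG against DMSO vehicle, taken 24 h after dosing of a co-culture of human umbilical vein endothelial cells and peripheral blood mononuclear cells.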

Structures are written as SMILES. “And” between values parts separate entries of the source, which are not always exact repeats. Equal values may be shown once. The source made the active and inactive calls. The calls were made as follows: active = hit-call score of the fitted dose curve at least 0.9, where 1 is the maximum; inactive = score below 0.9.

Tumor necrosis factor (Homo sapiens), sequence (P01375 whole entry, looked up): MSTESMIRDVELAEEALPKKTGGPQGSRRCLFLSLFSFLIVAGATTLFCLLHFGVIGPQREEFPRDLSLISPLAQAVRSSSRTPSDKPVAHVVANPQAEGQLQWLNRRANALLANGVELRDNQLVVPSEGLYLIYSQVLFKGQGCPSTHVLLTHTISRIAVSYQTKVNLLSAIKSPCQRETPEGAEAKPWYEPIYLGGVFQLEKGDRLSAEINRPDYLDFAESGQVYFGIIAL
E-selectin (Homo sapiens), sequence (P16581 whole entry, looked up): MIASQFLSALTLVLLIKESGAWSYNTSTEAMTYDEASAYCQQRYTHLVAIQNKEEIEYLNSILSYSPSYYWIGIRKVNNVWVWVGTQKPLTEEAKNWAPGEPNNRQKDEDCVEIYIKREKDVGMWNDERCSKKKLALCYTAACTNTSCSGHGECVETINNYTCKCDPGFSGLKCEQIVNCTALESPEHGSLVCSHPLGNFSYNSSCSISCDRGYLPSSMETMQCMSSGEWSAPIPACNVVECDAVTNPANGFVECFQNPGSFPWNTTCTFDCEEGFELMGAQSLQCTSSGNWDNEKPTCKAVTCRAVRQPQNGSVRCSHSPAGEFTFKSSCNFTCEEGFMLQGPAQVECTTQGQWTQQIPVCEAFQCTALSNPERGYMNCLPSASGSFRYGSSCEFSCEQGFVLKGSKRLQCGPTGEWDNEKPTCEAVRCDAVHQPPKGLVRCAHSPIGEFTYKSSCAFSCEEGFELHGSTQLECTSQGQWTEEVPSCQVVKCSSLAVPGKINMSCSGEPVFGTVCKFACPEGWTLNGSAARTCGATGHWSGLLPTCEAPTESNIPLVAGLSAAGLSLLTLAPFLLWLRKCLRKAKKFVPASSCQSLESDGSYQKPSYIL

As usually defined, the AC50 is the concentration at which the activity in the assay is half-maximal. Consider `CC(=O)[C@H]1CC[C@H]2[C@@H]3CC=C4C[C@@H](O)CC[C@]4(C)[C@H]3CC[C@]12C`, for which the outcome in assay [1], in assay [2], in assay [3], in [4], in assay [5] and in assay [6] was inactive. For the same compound, the result in assay [7], in assay [8], in assay [10], in [12], in assay [13] and in [14] was inactive. Also, the outcome in [15], in [16], in assay [17], in [18] and in assay [19] was inactive. The AC50 in assay [9] was 3.97 µM (active); in [11] it was 9.59 µM (active) and 11.8 µM (active).

As for `OC1OC[C@@H](O)[C@H](O)[C@H]1O` (some centres undefined), the outcome in assay [1], in assay [2], in assay [3], in [4], in assay [5] and in assay [6] was inactive. Further, the result in [7], in [8], in assay [9], in assay [10], in assay [11] and in [12] was inactive. The result in assay [13], in assay [14], in assay [15], in [16], in assay [17] and in assay [18] was inactive. For the same compound, the result in assay [19] was inactive.

`CNC[C@H](O)c1cccc(O)c1`: the results for the AC50 in assay [1] and in assay [9] were 0.0741 µM (active) and 0.167 µM (active), respectively. For the same compound, the result in assay [2], in assay [3], in [4], in assay [5], in assay [6] and in assay [7] was inactive. Moreover, the result in assay [8], in assay [10], in [11], in assay [12], in assay [13] and in assay [14] was inactive. Also, the outcome in [15], in assay [16], in assay [17], in [18] and in [19] was inactive.

Take `CC1CCC(C(C)CS)CC1S` (centres undefined): the half-maximal activity concentration (AC50) is 20 µM (active) in [1]; 33.7 µM (active) in [2]; 20 µM (active) in assay [3]; 34.6 µM (active) in assay [4]; 29.4 µM (active) in assay [6]; 36.3 µM (active) in [7]. Moreover, the half-maximal activity concentration (AC50) in assay [8] is 33.5 µM (active); in assay [10], 36.4 µM (active); in assay [11], 30.9 µM (active); in [13], 34.8 µM (active); in assay [14] it was 32.8 µM (active); in assay [15], 31.6 µM (active). Further, the AC50 in [16] is 30.8 µM (active); in assay [17], 32.6 µM (active); in assay [18] it was 30.8 µM (active); in assay [19] it was 34.6 µM (active). Further, the result in assay [5], in assay [9] and in assay [12] was inactive.

As for `CC(=O)/C=C/C1=C(C)CCCC1(C)C`, the outcome in assay [1], in assay [2], in assay [3], in [4], in assay [5] and in assay [6] was inactive. Moreover, the outcome in assay [7], in [8], in assay [9], in [10], in assay [11] and in assay [12] was inactive. The outcome in assay [13], in assay [14], in assay [15], in [16], in assay [17] and in assay [18] was inactive. The outcome in [19] was inactive.

Take `O=C=NC1CCC(CC2CCC(N=C=O)CC2)CC1` (centres undefined): the result in assay [1], in [3], in assay [4], in assay [5], in [6] and in assay [7] was inactive. For the same compound, the result in assay [8], in [9], in assay [10], in assay [13], in assay [14] and in assay [15] was inactive. Further, the result in assay [16], in assay [17], in [18] and in assay [19] was inactive. The half-maximal activity concentration (AC50) in [2] is 0.016 µM (active); in assay [11], 3.97 µM (active); in [12] it was 2.2 µM (active).

The values are drawn from PubChem BioAssay (EPA / NIEHS).
